Assay outcomes from PubChem BioAssay.
In the library only some 4% were active in any assay of this set; here they are far more common.
TROY NFkB inh: TROY signaling inhibition | actives 0.98% (n = 360,000) | AID 1347056 | Q293 LMP1-TROYcd NF-kB luciferase reporter, 4 h | inhibition, % at 10 µM;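 active = compounds whose plate-normalised and pattern-corrected inhibition of the luciferase reporter signal at the single screening dose is 50% or more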
CF NFkB block: inhibitors of cystic fibrosis induced NF-kB. KKLEB NF-kB-GFP reporter, PAF-induced, GFP fluorescence overnight. inhibition, % at 5 µM. actives 0.86% (n = 360,000). AID 588850;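 active = at least 50% inhibition at 5 µM, scaled per plate between neutral and stimulator controls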;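 note: PAF is a Pseudomonas aeruginosa culture filtrate used as stimulus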
HIF-2a inh: blocks HIF-2a reporter activity | inhibition, % at 18.8 µM | 786-0 RCC cells HIF-2a reporter, luciferase luminescence, overnight | AID 624352 | actives 0.72% (n = 360,000);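 active = inhibition of the luminescence signal of 40% or more relative to plate controls, in a single-dose primary screen at 18.75 µM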
Peg3 promoter: Peg3 promoter activity inhibition; HeLa PEG-Prom luciferase reporter, luminescence, overnight; inhibition, % at 20 µM; actives 1.7% (n = 360,000);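 active = inhibition of at least 50% at 20 µM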
KKLEB cytotox: counter-screen for CF NF-kB inhibitors: cytotoxicity | KKLEB CF airway cells viability, ATPlite luminescence, overnight; stronger effect = lower value; cells stimulated with P. aeruginosa culture filtrate | activity change (cytotoxicity), % at 5 µM | actives 0.36% (n = 360,000) | AID 602141;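 active = corrected activity change at or below -50% at 5 µM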
TWEAK-Fn14 inh: TWEAK-Fn14 signaling inhibition | TWEAK-stimulated Fn14 reporter cells, luciferase luminescence, 8 h | inhibition, % at 10 µM | actives 2% (n = 360,000); in the data active = inhibition above about 50%
Hits are given with their value.

What do the screens show for `O=C(Nc1ccc2c(c1)OCCO2)C(c1cc2ccccc2o1)N1CCN(c2ccc(C(F)(F)F)cn2)CC1` (centres undefined)?
TROY NFkB inh: 86; CF NFkB block: inactive; HIF-2a inh: inactive; Peg3 promoter: inactive; KKLEB cytotox: inactive; TWEAK-Fn14 inh: 88

How did O=C(Nc1ccc2c(c1)OCCO2)C(c1ccnc2ccccc12)N1CCN(c2ccc(C(F)(F)F)cn2)CC1 (centres undefined) do in these assays?
TROY NFkB inh: 69; CF NFkB block: inactive; HIF-2a inh: inactive; Peg3 promoter: inactive; KKLEB cytotox: inactive; TWEAK-Fn14 inh: 89

How did O=C(O)CCn1cc(/C=C\C(=O)c2ccc(Cl)cc2)c(-c2cccc(Br)c2)n1 do in these assays?
TROY NFkB inh: inactive; CF NFkB block: inactive; HIF-2a inh: inactive; Peg3 promoter: inactive; KKLEB cytotox: inactive; TWEAK-Fn14 inh: 64.2

What do the screens show for `Cc1cc(OCC(=O)N(C)C2CCCCC2)ccc1Cl`?
TROY NFkB inh: 66; CF NFkB block: inactive; HIF-2a inh: inactive; Peg3 promoter: inactive; KKLEB cytotox: inactive; TWEAK-Fn14 inh: inactive

How did O=C(CCl)N=c1sccn1Cc1cccc2ccccc12 do in these assays?
TROY NFkB inh: inactive; CF NFkB block: 91; HIF-2a inh: inactive; Peg3 promoter: inactive; KKLEB cytotox: -98; TWEAK-Fn14 inh: inactive

How did Cc1nnn(-c2nonc2N)c1C(=O)N/N=C/c1cccc2ccccc12 do in these assays?
TROY NFkB inh: inactive; CF NFkB block: inactive; HIF-2a inh: inactive; Peg3 promoter: 52.2; KKLEB cytotox: inactive; TWEAK-Fn14 inh: inactive

What do the screens show for `COc1cc(NC(=O)CNc2cccc(S(=O)(=O)N3CCOCC3)c2)cc(OC)c1`?
TROY NFkB inh: 78; CF NFkB block: inactive; HIF-2a inh: inactive; Peg3 promoter: inactive; KKLEB cytotox: inactive; TWEAK-Fn14 inh: inactive

How did CN=c1scc(C)n1/N=C/c1ccc(O)cc1O do in these assays?
TROY NFkB inh: inactive; CF NFkB block: inactive; HIF-2a inh: inactive; Peg3 promoter: inactive; KKLEB cytotox: inactive; TWEAK-Fn14 inh: 63.9

How did O=C(O)CC(NC(=O)C(c1ccccc1)c1ccccc1)c1cccc([N+](=O)[O-])c1 (centres undefined) do in these assays?
TROY NFkB inh: inactive; CF NFkB block: inactive; HIF-2a inh: inactive; Peg3 promoter: inactive; KKLEB cytotox: inactive; TWEAK-Fn14 inh: inactive

How did CSc1ncccc1C(=O)Nc1cccc(C)n1 do in these assays?
TROY NFkB inh: inactive; CF NFkB block: inactive; HIF-2a inh: inactive; Peg3 promoter: inactive; KKLEB cytotox: inactive; TWEAK-Fn14 inh: inactive

How did CCOc1ccc2nc(N(CCN(CC)CC)C(=O)/C=C/c3cccs3)sc2c1 do in these assays?
TROY NFkB inh: inactive; CF NFkB block: inactive; HIF-2a inh: inactive; Peg3 promoter: inactive; KKLEB cytotox: inactive; TWEAK-Fn14 inh: inactive

Results for Cc1c(C#N)c(NC(=O)CCl)n(Cc2cccs2)c1C ?
TROY NFkB inh: inactive; CF NFkB block: inactive; HIF-2a inh: inactive; Peg3 promoter: inactive; KKLEB cytotox: inactive; TWEAK-Fn14 inh: inactive

What do the screens show for `CN1CCN(Cc2nc3ccccc3c(=O)n2Cc2nc(-c3ccc([N+](=O)[O-])cc3)cs2)CC1`?
TROY NFkB inh: inactive; CF NFkB block: inactive; HIF-2a inh: inactive; Peg3 promoter: 72.3; KKLEB cytotox: inactive; TWEAK-Fn14 inh: inactive

Results for Cc1ccc(C(=O)Nc2cccc(C(F)(F)F)c2)cc1NC(=O)c1csc(-c2ccncc2)n1 ?
TROY NFkB inh: inactive; CF NFkB block: inactive; HIF-2a inh: inactive; Peg3 promoter: inactive; KKLEB cytotox: inactive; TWEAK-Fn14 inh: inactive

What do the screens show for `S=c1[nH]nc(CNc2cccc(Cl)c2)o1`?
TROY NFkB inh: inactive; CF NFkB block: inactive; HIF-2a inh: inactive; Peg3 promoter: inactive; KKLEB cytotox: inactive; TWEAK-Fn14 inh: inactive

Results for COc1ccc(/C=C/C(=O)C(C(N)=O)=C2SCCS2)cc1 ?
TROY NFkB inh: inactive; CF NFkB block: inactive; HIF-2a inh: inactive; Peg3 promoter: inactive; KKLEB cytotox: inactive; TWEAK-Fn14 inh: inactive

How did COc1ccc(Nc2nc(NC(C)C)nc3ccsc23)cc1OC do in these assays?
TROY NFkB inh: inactive; CF NFkB block: inactive; HIF-2a inh: inactive; Peg3 promoter: inactive; KKLEB cytotox: inactive; TWEAK-Fn14 inh: inactive

What do the screens show for `Cc1cc(N=Nc2ccc(C)c(N=Nc3cc(C)c(N)cc3N)c2)c(N)cc1N`?
TROY NFkB inh: inactive; CF NFkB block: inactive; HIF-2a inh: inactive; Peg3 promoter: inactive; KKLEB cytotox: inactive; TWEAK-Fn14 inh: 69

How did C/C(=N/NC(=O)c1cc(C(C)C)[nH]n1)c1cccs1 do in these assays?
TROY NFkB inh: inactive; CF NFkB block: inactive; HIF-2a inh: inactive; Peg3 promoter: inactive; KKLEB cytotox: inactive; TWEAK-Fn14 inh: 52

What do the screens show for `CC(C)(C)NC(=O)CN(C(=O)CCC(=O)Nc1nccs1)c1ccc2c(c1)OCCO2`?
TROY NFkB inh: inactive; CF NFkB block: inactive; HIF-2a inh: inactive; Peg3 promoter: inactive; KKLEB cytotox: inactive; TWEAK-Fn14 inh: inactive

How did COc1cc2c(cc1OC)CN(Cc1nc3ccsc3c(=O)[nH]1)CC2 do in these assays?
TROY NFkB inh: inactive; CF NFkB block: inactive; HIF-2a inh: inactive; Peg3 promoter: inactive; KKLEB cytotox: inactive; TWEAK-Fn14 inh: 76.5

How did CN(C)CCCN(C(=O)c1ccc(S(=O)(=O)N2CCc3ccccc32)cc1)c1nc2ccc(F)cc2s1 do in these assays?
TROY NFkB inh: inactive; CF NFkB block: inactive; HIF-2a inh: inactive; Peg3 promoter: inactive; KKLEB cytotox: inactive; TWEAK-Fn14 inh: inactive

What do the screens show for `COc1ccccc1C(=O)NCCOc1ccc(C(C)(C)C)cc1`?
TROY NFkB inh: inactive; CF NFkB block: inactive; HIF-2a inh: inactive; Peg3 promoter: inactive; KKLEB cytotox: inactive; TWEAK-Fn14 inh: inactive

How did COc1ccc(C(=O)Nc2ccccc2C(=O)Nc2ccccc2C(=O)O)cc1 do in these assays?
TROY NFkB inh: inactive; CF NFkB block: inactive; HIF-2a inh: inactive; Peg3 promoter: inactive; KKLEB cytotox: inactive; TWEAK-Fn14 inh: inactive

How did COc1ccc(-c2nnc(NC(=O)C(C)C)o2)cc1 do in these assays?
TROY NFkB inh: inactive; CF NFkB block: inactive; HIF-2a inh: inactive; Peg3 promoter: inactive; KKLEB cytotox: inactive; TWEAK-Fn14 inh: inactive

How did COc1ccc(-c2cc(=O)c3c(O)c(OC)c(O)cc3o2)cc1 do in these assays?
TROY NFkB inh: inactive; CF NFkB block: inactive; HIF-2a inh: inactive; Peg3 promoter: inactive; KKLEB cytotox: inactive; TWEAK-Fn14 inh: 54

Results for Cc1ccc(N=C2C(=O)Nc3ccccc32)cc1 ?
TROY NFkB inh: inactive; CF NFkB block: inactive; HIF-2a inh: inactive; Peg3 promoter: inactive; KKLEB cytotox: inactive; TWEAK-Fn14 inh: inactive

Results for CC(=O)Oc1ccc(/C=C2/CCc3ccccc3C2=O)cc1 ?
TROY NFkB inh: 61; CF NFkB block: inactive; HIF-2a inh: inactive; Peg3 promoter: inactive; KKLEB cytotox: inactive; TWEAK-Fn14 inh: 88
